Results on 8 molecules are retold here after PubChem BioAssay (Tox21).

Inconclusive results are not listed. A number with no mark means an inactive call. The source made the active and inactive calls. Unless noted, the call rests on the fitted dose curve; in most records, active means well fitted curve in the direction sought with a large enough effect in the repeat runs; inconclusive means weak or mixed curves; inactive means no such curve, though single readings can be large; an effect the other way counts as inactive or inconclusive.

Assay [1] can be described thus: qHTS assay to identify small molecule antagonists of the vitamin D receptor (VDR) signaling pathway - cell viability counter screen (AID 743225). Further: nearly all actives have a fitted effect of over 50% in size. In outline: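 Read-out: CellTiter-Glo luminescence measured 30 min after reagent addition at room temperature. Cells were VDR-bla HEK 293T exposed 16 h at 37C, 5% CO2, to compound with 3 nM final calcitriol agonist.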
The nature of assay [2]: qHTS assay to identify small molecule agonists of the NFkB signaling pathway - cell viability counter screen (AID 1159515; calls by dose curve; further: series mostly up to about 61 µM; nearly all actives have a fitted effect of over 55% in size). In outline:
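5 hr compound treatment of NFkB-bla ME-180 cells (2,000/well, seeded overnight beforehand), followed by reporter substrate for 1.5 hr. CellTiter-Glo added afterward; luminescence after 30 min RT.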
On the technique in general: qHTS replaces the single test concentration by a dilution series.

Assay [3] can be described thus: qHTS assay to identify small molecule agonists of the endoplasmic reticulum stress response signaling pathway (AID 1159516; active means well fitted activation curve with a large enough effect in the signal ratio in the repeat runs, not every such curve was filed as active; the % refers to the signal ratio). Summed up: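 Reporter HeLa cells (ESRE-beta-lactamase) underwent 5 hr compound incubation at 37 C and 5% CO2 in quantitative HTS format. Detection followed 2 hr of FRET substrate loading at room temperature.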
A short description of assay [4]: qHTS assay to identify small molecule agonists of the endoplasmic reticulum stress response signaling pathway - cell viability counter screen (AID 1159517; calls by dose curve;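 further: HeLa cells carrying an ER stress response element beta-lactamase reporter; series mostly up to about 61 µM; nearly all actives have a fitted effect of over 50% in size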). In outline:
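HeLa cells carrying an ESRE-driven beta-lactamase reporter receive compound for 5 hr at 37 C. Cell viability is then gauged with CellTiter-Glo by luminescence, 30 min at room temperature.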

A short description of assay [5]: qHTS assay to identify small molecule antagonists of the retinoid-related orphan receptor gamma (ROR-gamma) signaling pathway - cell viability counter screen (AID 1159520). Further: nearly all actives have a fitted effect of over 50% in size. Summed up:
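Cytotoxicity was read from cellular ATP (CellTiter-Glo luminescence) after 16 hr at 37 C with 1 uM doxycycline induction. The inducer was added 2 hr after compound transfer to Tet-on ROR gamma CHO cells.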

The target of assay [6] is Nuclear receptor ROR-gamma (Homo sapiens) (UniProt P51449). Nature of the assay: qHTS assay to identify small molecule antagonists of the retinoid-related orphan receptor gamma (ROR-gamma) signaling pathway (AID 1159521;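 further: CHO cells with doxycycline inducible ROR-gamma driving an RORE luciferase reporter; top concentration of the series differs between compounds; nearly all actives have a fitted effect of over 50% in size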). Summed up:
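CHO Tet-on RORγ, RORE-luc reporter. Cpd 2 h pre-incubation, then dox hyclate 1 uM final, 16 h, 37 C/5% CO2. ONE-Glo luminescence; decrease = antagonist.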

Assay [7] can be described thus: qHTS assay to identify small molecule agonists of the AP-1 signaling pathway - cell viability counter screen (AID 1159525; calls by dose curve; further: nearly all actives have a fitted effect of over 55% in size). Summed up:
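Luminescent ATP readout (Cell Titer Glo, 30 min RT), normalised to DMSO and tetra n-octyl ammonium bromide controls. Cells were ME-180 AP-1-bla in 0.5% dialyzed FBS Opti-MEM, with a 5 h, 37 °C compound exposure.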

Assay [8] can be described thus: qHTS assay to identify small molecule agonists of the AP-1 signaling pathway (AID 1159526; calls by dose curve).
The target in assay [9] is Retinoic acid receptor RXR-alpha (Homo sapiens) (UniProt P19793). Nature of the assay: qHTS assay to identify small molecule agonists of the RXR signaling pathway (AID 1159527; calls by dose curve; further: nearly all actives have a fitted effect of over 35% in size; further: potency means the concentration at half of the fitted maximal effect). In outline:
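Read-out: beta-lactamase FRET ratio (405 nm excitation, 460 and 530 nm emission) after 2 hr substrate loading at room temperature. Cells were RXR-alpha-UAS-bla HEK 293T treated with compounds for 16 hr in 2% charcoal-stripped FBS medium.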

Assay [10] is described as follows: qHTS assay to identify small molecule agonists of the RXR signaling pathway - cell viability counter screen (AID 1159529). Summed up: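 HEK 293T RXRa-bla cells, 2% CS-FBS; 5 h settle; cpd 16 h 37 C, 5% CO2; CellTiter-Glo 30 min RT, luminescence. Tetraoctyl ammonium bromide as positive control.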
Assay [11] in a line: qHTS assay to identify small molecule antagonists of the retinoid acid receptor (RAR) signaling pathway - cell viability counter screen (AID 1159551). Further: nearly all actives have a fitted effect of over 35% in size. In outline: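 Seed C3RL4 cells; next day add compound, then retinol to 1 uM final; incubate 6 h at 37 C; add CellTiter-Glo; read luminescence after 30 min at RT.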
The nature of assay [12]: qHTS assay to identify small molecule antagonists of the retinoic acid receptor (RAR) signaling pathway (AID 1159552; further: nearly all actives have a fitted effect of over 50% in size). Summed up: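 Cells of the C3RL4 line were seeded, incubated overnight, then dosed with compounds in DMSO followed immediately by retinol (1 uM final). Six hours later luciferase detection reagent went in; signal was measured after 30 min at RT.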
Assay [13] in a line: qHTS assay to identify small molecule agonists of the retinoic acid receptor (RAR) signaling pathway (AID 1159553). In outline:
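Activation of retinol signaling was monitored via a RARE luciferase reporter in C3RL4 cells. After 6 hr compound treatment at 37 C, detection reagent was added for 30 min at room temperature before luminescence reading.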

Assay [14] deals with Luciferin 4-monooxygenase (Photinus pyralis) (UniProt P08659). Put plainly: qHTS assay to identify small molecule inhibitors of firefly luciferase (AID 1224835). Further: series mostly up to about 120 µM; nearly all actives have a fitted effect of over 25% in size. Summed up:
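Inhibition of purified Photinus luciferase is measured by luminescence. Substrate levels (D-luciferin, ATP) sit at their KM values. Each compound is tested in a concentration series.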

A short description of assay [15]: qHTS assay to identify small molecule agonists of the constitutive androstane receptor (CAR) signaling pathway - cell viability counter screen (AID 1224836). Further: series mostly up to about 92 µM; nearly all actives have a fitted effect of over 45% in size. In outline: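 HepG2-CYP2B6-hCAR, 2500 cells/well, 4 h pre-incubation; cpd 15 conc + PK11195 0.75 uM final; 23 h, 37 C/5% CO2; CellTiter-Fluor, fluorescence.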
Assay [16] is described as follows: qHTS assay to identify small molecule antagonists of the constitutive androstane receptor (CAR) signaling pathway - cell viability counter screen (AID 1224837). Further: series mostly up to about 92 µM; nearly all actives have a fitted effect of over 45% in size. In outline:
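Using CellTiter-Fluor, viability is scored in HepG2 cells stably carrying hCAR and a 2.2kb CYP2B6 reporter after 23 hr compound exposure across 15 concentrations, with CITCO present at 50 nM.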

Assay [17] deals with Nuclear receptor subfamily 1 group I member 3 (Homo sapiens) (UniProt Q14994). Nature of the assay: qHTS assay to identify small molecule antagonists of the constitutive androstane receptor (CAR) signaling pathway (AID 1224838).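 Further: HepG2 cells stably expressing hCAR with CYP2B6 luciferase reporter stimulated by CITCO; nearly all actives have a fitted effect of over 40% in size.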 In outline:
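Reporter luminescence was quantified after 24 h exposure of hCAR/CYP2B6-2.2kb double-stable HepG2 cells to compounds at 15 concentrations in the presence of 50 nM CITCO final.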

Assay [18] has the same target. Put plainly: qHTS assay to identify small molecule agonists of the constitutive androstane receptor (CAR) signaling pathway (AID 1224839).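 Further: HepG2 cells stably carrying human CAR and a CYP2B6 luciferase reporter; series mostly up to about 92 µM; nearly all actives have a fitted effect of over 15% in size.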 In outline:
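HepG2-CYP2B6-hCAR cells, 2500/well, 4 h pre-incubation; compounds 15 conc.; PK11195 0.75 uM final; 24 h, 37 C/5% CO2; ONE-Glo luciferase read.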

A short description of assay [19]: qHTS assay to identify small molecule antagonists of the estrogen related receptor signaling pathway with the pleiotropic PPARgamma coactivator (PGC) from Tox21 10K library - cell viability counter screen (AID 1224840; active means well fitted cell-killing curve with a large enough effect in the repeat runs, not every such curve was filed as active; further: nearly all actives have a fitted effect of over 40% in size). In outline:
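Here the PGC/ERR cells serve as a cytotoxicity control: they are exposed to compounds for 17.5 hours at 37 C, and live-cell signal is quantified using CellTiter-Fluor fluorescence.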

The nature of assay [20]: qHTS assay to identify small molecule antagonists of the estrogen related receptor (ERR) signaling pathway from Tox21 library - cell viability counter screen (AID 1224834). Further: nearly all actives have a fitted effect of over 30% in size. Summed up: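 CellTiter-Fluor fluorescence measured; ERR cells; 17.5 h compound incubation at 37 C; 30 min reagent step.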

Sequence of Luciferin 4-monooxygenase (Photinus pyralis) (P08659 whole entry, looked up): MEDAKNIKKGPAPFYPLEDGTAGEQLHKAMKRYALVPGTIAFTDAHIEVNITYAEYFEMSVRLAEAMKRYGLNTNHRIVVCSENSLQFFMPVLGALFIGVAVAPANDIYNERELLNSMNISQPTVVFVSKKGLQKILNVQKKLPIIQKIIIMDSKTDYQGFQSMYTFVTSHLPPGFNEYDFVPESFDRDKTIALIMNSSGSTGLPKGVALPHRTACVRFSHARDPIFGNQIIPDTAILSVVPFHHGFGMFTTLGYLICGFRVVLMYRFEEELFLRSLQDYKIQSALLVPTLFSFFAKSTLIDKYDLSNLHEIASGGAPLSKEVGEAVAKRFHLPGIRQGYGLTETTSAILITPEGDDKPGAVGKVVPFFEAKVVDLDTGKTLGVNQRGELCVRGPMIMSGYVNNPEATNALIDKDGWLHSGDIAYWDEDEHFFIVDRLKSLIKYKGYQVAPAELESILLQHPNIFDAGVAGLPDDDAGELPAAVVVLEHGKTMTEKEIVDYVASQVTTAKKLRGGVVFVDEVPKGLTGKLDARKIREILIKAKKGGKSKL
Sequence of Retinoic acid receptor RXR-alpha (Homo sapiens) (P19793 whole entry, looked up): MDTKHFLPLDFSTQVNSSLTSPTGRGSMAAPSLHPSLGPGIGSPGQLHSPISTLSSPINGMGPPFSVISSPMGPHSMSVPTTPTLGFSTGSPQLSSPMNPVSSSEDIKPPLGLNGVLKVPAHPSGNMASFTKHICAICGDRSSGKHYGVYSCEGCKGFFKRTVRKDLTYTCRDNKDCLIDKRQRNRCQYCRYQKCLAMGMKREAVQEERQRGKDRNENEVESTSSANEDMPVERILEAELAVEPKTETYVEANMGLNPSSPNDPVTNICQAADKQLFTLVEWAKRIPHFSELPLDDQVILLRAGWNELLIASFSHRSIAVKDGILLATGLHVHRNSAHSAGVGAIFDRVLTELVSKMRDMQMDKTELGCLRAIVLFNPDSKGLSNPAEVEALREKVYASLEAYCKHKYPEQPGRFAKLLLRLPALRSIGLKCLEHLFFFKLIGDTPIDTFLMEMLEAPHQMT
Sequence of Nuclear receptor subfamily 1 group I member 3 (Homo sapiens) (Q14994 whole entry, looked up): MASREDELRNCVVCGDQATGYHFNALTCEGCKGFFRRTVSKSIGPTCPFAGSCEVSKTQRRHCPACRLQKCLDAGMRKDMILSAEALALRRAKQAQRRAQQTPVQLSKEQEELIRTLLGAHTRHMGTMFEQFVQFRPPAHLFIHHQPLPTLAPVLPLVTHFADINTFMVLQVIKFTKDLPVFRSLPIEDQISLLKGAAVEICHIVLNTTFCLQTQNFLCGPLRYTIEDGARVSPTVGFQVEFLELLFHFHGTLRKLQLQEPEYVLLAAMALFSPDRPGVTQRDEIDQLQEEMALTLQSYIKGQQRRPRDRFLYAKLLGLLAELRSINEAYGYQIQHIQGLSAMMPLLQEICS

On to `CCCCCC(CC)OC(=O)CCCOc1ccc(Cl)cc1Cl` (stereo not drawn), for which the outcome in assay [1], in assay [2], in [4], in [5], in [6] and in [7] was inactive. Moreover, the outcome in [11], in assay [12], in assay [15] and in [16] was inactive. Also, the Potency result in assay [3], in assay [8], in [10], in assay [13] and in assay [14] was “inactive” each time. Further, the Potency in assay [9] was 4.35 µM (active).

For `c1coc(Cn2cccc2)c1`, the result in assay [1], in [2], in assay [4], in [5], in assay [6] and in assay [7] was inactive. In addition, the outcome in assay [11], in assay [12], in assay [15], in assay [16], in assay [17] and in assay [19] was inactive. Moreover, the Potency entry in assay [3], in [8], in [9], in assay [10], in assay [13] and in [14] was “inactive” throughout. In addition, in [18], the Potency entry was “inactive”.

Turning to `CC(=O)OC/C=C(/C)CCC=C(C)C`, the molecule was classed as inactive in [1], in assay [2], in [4], in assay [5], in assay [6] and in [7]. The outcome in assay [11], in [12], in assay [15], in [16] and in assay [17] was inactive. The Potency entry in [3], in assay [8], in [9], in [10], in assay [13] and in assay [14] was “inactive” throughout. The Potency entry in [18] is “inactive”.

As to `Cc1ccc(S(=O)(=O)NC(=O)NN2CC3CCCC3C2)cc1` (stereo not drawn), the call in [1], in assay [2], in assay [4], in [5], in assay [6] and in assay [7] was inactive. For the same molecule, the molecule was classed as inactive in assay [11], in [20], in assay [15], in [16] and in [19]. Moreover, the Potency entry in [3], in assay [8], in [9], in [10], in assay [13] and in assay [14] was “inactive” throughout. In assay [18], the Potency result was “inactive”.

For the molecule `CCNC(=O)C(C)OC(=O)Nc1ccccc1` (stereo not drawn), the outcome in assay [1], in assay [2], in assay [4], in assay [5], in assay [6] and in [7] was inactive. Further, the molecule was called inactive in assay [11], in assay [12], in [15], in assay [16], in assay [17] and in assay [19]. For the same molecule, the Potency result in assay [3], in assay [8], in assay [9], in [10], in [13] and in [14] was “inactive” throughout. Moreover, the Potency result in assay [18] was “inactive”.

For `NS(=O)(=O)c1cc2c(cc1C(F)(F)F)NCNS2(=O)=O`, the call in [2], in assay [4], in [5], in assay [6], in [7] and in assay [11] was inactive. Also, the result in assay [20], in assay [15], in assay [16] and in [19] was inactive. For the same molecule, the Potency entry in [3], in assay [8], in assay [9], in assay [10], in assay [13] and in assay [14] was “inactive” in each case.

For `CCOC(=O)COc1ccc2c(C)c(CCN(CC)CC)c(=O)oc2c1Cl`, the result in assay [1], in assay [2], in [4], in assay [5], in assay [6] and in [7] was inactive. Further, the call in [11], in assay [12], in [15], in assay [16], in [17] and in assay [19] was inactive. For the same molecule, the Potency result in [3], in assay [8], in assay [9], in assay [10], in [13] and in [14] was “inactive” throughout. For the same molecule, in assay [18], the Potency result was “inactive”.

Consider `CCN(CC)CC(=O)Oc1ccc(NC(C)=O)cc1`, for which the molecule was called inactive in assay [1], in assay [2], in [4], in assay [5], in assay [6] and in assay [7]. The molecule was classed as inactive in assay [11], in assay [20], in assay [15], in assay [16] and in assay [19]. Besides, the Potency entry in [3], in assay [8], in assay [9], in assay [10], in assay [13] and in [14] was “inactive” each time. Further, in assay [18], the Potency entry is “inactive”.
